Whole data set: some 8,300 sequences, median “log2 fold change of degron read counts, EGFP-low vs EGFP+ sorted cells (limma voom), compound-induced degradation” near -1.1, cut for the highest 2% near 3.2. The list comes from a sample in which the highest values are over-represented; it also holds similar and randomly drawn sequences.
B1: 46F_47M_49E_50Q_52G_53A_54P_55F_67L_, Q9UKT9 (peptide)
chain: FMCEQCGAPFTQKGNLLRHIKL
B2: 46F_47T_49E_50I_52G_53H_54I_55F_67L_, Q9UKT9 (peptide)
chain: FTCEICGHIFTQKGNLLRHIKL
B3: 46F_47G_49D_50I_52G_53A_54N_55F_67L_, Q9UKT9 (peptide)
chain: FGCDICGANFTQKGNLLRHIKL
B4: 46F_47Y_49N_50Q_52G_53R_54H_55F_67L_, Q9UKT9 (peptide)
chain: FYCNQCGRHFTQKGNLLRHIKL
B5: 46F_47R_49N_50Q_52G_53H_54L_55F_67L_, Q9UKT9 (peptide)
chain: FRCNQCGHLFTQKGNLLRHIKL
B6: 46L_47F_49N_50Q_52G_53F_54A_55C_67L_, Q9UKT9 (peptide)
chain: LFCNQCGFACTQKGNLLRHIKL
B7: 46L_47A_49N_50Q_52G_53F_54E_55C_67L_, Q9UKT9 (peptide)
chain: LACNQCGFECTQKGNLLRHIKL
B8: 46F_47Y_49N_50Q_52G_53R_54L_55F_67L_, Q9UKT9 (peptide)
chain: FYCNQCGRLFTQKGNLLRHIKL
B9: 46F_47K_49D_50V_52G_53A_54V_55F_67L_, Q9UKT9 (peptide)
chain: FKCDVCGAVFTQKGNLLRHIKL
B10: 46F_47V_49D_50Q_52G_53A_54E_55F_67L_, Q9UKT9 (peptide)
chain: FVCDQCGAEFTQKGNLLRHIKL
B11: 46F_47C_49N_50Q_52G_53A_54S_55F_67L_, Q9UKT9 (peptide)
chain: FCCNQCGASFTQKGNLLRHIKL
B12: 46L_47W_49E_50I_52G_53F_54L_55C_67L_, Q9UKT9 (peptide)
chain: LWCEICGFLCTQKGNLLRHIKL
B13: 46F_47K_49N_50I_52G_53A_54H_55F_67L_, Q9UKT9 (peptide)
chain: FKCNICGAHFTQKGNLLRHIKL
B14: 46F_47V_49P_50V_52G_53A_54I_55F_67L_, Q9UKT9 (peptide)
chain: FVCPVCGAIFTQKGNLLRHIKL
B15: 46F_47R_49P_50V_52G_53A_54I_55F_67L_, Q9UKT9 (peptide)
chain: FRCPVCGAIFTQKGNLLRHIKL
B16: 46F_47F_49P_50V_52G_53A_54I_55F_67L_, Q9UKT9 (peptide)
chain: FFCPVCGAIFTQKGNLLRHIKL
B17: 46F_47Q_49D_50I_52G_53A_54I_55F_67L_, Q9UKT9 (peptide)
chain: FQCDICGAIFTQKGNLLRHIKL
B18: 46F_47C_49D_50I_52G_53A_54I_55F_67L_, Q9UKT9 (peptide)
chain: FCCDICGAIFTQKGNLLRHIKL
B19: 46F_47K_49D_50I_52G_53A_54I_55F_67L_, Q9UKT9 (peptide)
chain: FKCDICGAIFTQKGNLLRHIKL
B20: 46F_47G_49P_50V_52G_53A_54I_55F_67L_, Q9UKT9 (peptide)
chain: FGCPVCGAIFTQKGNLLRHIKL
B21: 46F_47Q_49P_50V_52G_53A_54I_55F_67L_, Q9UKT9 (peptide)
chain: FQCPVCGAIFTQKGNLLRHIKL
B22: 46F_47Q_49N_50V_52G_53A_54I_55F_67L_, Q9UKT9 (peptide)
chain: FQCNVCGAIFTQKGNLLRHIKL
B23: 46F_47R_49N_50V_52G_53A_54I_55F_67L_, Q9UKT9 (peptide)
chain: FRCNVCGAIFTQKGNLLRHIKL
B24: 46F_47H_49P_50V_52G_53A_54I_55F_67L_, Q9UKT9 (peptide)
chain: FHCPVCGAIFTQKGNLLRHIKL
B25: 46F_47Y_49N_50V_52G_53A_54I_55F_67L_, Q9UKT9 (peptide)
chain: FYCNVCGAIFTQKGNLLRHIKL

Biological target: T1, CRBN, Q96SW2
T1 chain: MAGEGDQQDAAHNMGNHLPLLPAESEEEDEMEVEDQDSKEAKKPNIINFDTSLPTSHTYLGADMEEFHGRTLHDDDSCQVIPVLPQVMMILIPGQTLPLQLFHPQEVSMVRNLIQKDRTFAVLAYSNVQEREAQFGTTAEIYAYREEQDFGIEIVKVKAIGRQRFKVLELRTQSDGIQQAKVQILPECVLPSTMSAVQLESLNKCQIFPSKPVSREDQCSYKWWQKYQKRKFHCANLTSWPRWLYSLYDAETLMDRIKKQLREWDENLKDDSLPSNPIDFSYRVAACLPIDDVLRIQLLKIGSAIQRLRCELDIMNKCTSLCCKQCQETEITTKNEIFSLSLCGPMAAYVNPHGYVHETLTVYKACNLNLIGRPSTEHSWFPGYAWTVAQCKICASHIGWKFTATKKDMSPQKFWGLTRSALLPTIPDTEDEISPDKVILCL
Experiment: log2 fold change of degron read counts, EGFP-low vs EGFP+ sorted cells (limma voom), compound-induced degradation; higher = more compound-induced degradation of the degron-EGFP fusion; degrons are variants of IKZF1/3 zinc finger 2; compound dose not given here
Conditions: Jurkat, 18 h

[1] = compound: compound 19 (5-tert-butyl-thalidomide)
[2] = compound: compound 22 (5-morpholino-thalidomide)
[3] = compound: compound 33 (diphenyl IMiD analogue)
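Further: pooled lentiviral library of zinc finger degron-EGFP fusions in mCherry-positive Jurkat cells, FACS-sorted after compound exposure, with degron abundance counted by next-generation sequencing.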

Row | Sequence | log2 fold change of degron read counts [1] | log2 fold change of degron read counts [2] | log2 fold change of degron read counts [3] | log2 fold change of degron read counts (compound: thalidomide)
1 | B1 | -0.389 | -0.627 | 1.41 | -0.399
2 | B2 | -2.87 | -3.7 | -2.68 | -2.59
3 | B3 | -0.278 | -0.474 | 0.0264 | -0.564
4 | B4 | -2.11 | -2.71 | -2.01 | -2.05
5 | B5 | -2.18 | -2.82 | -2.46 | -2.45
6 | B6 | -0.744 | -1.36 | -1.06 | -1.14
7 | B7 | -2.6 | -2.34 | -2.97 | -2.24
8 | B8 | -1.45 | -2.33 | -2.01 | -1.7
9 | B9 | -3.26 | -3.42 | -3.55 | -2.43
10 | B10 | -3.02 | -2.35 | -2.96 | -1.78
11 | B11 | -1.43 | -1.92 | -0.445 | -1.53
12 | B12 | 1.13 | 1.39 | 1.44 | 0.295
13 | B13 | -1.74 | -2.18 | -2.99 | -1.98
14 | B14 | -1.21 | 0.225 | 1.42 | 1.3
15 | B15 | -1.67 | -0.943 | 0.606 | 0.832
16 | B16 | 1.97 | 2.07 | 0.852 | 0.24
17 | B17 | -1.32 | 2.34 | 1.7 | 3.47
18 | B18 | -0.218 | 0.0957 | 1.18 | 0.132
19 | B19 | -2.93 | -3.42 | -2.93 | -2.01
20 | B20 | 3.73 | 2.12 | 2.5 | 0.899
21 | B21 | -0.448 | 3.15 | 2.64 | 3.53
22 | B22 | -1.8 | 1.3 | 1.44 | 3.37
23 | B23 | -1.97 | -2.04 | -0.492 | -0.595
24 | B24 | 0.164 | 0.683 | 1.33 | -0.0983
25 | B25 | -0.301 | 0.0156 | -0.132 | -1.44

From the supplement of paper PMC12645437, “Orthogonal IMiD-Degron Pairs Induce Selective Protein Degradation in Cells” (ACS Chemical Biology, 2025)
